{
  "source": "PubChem BioAssay",
  "note": "Calls of active or inactive are those of the source.",
  "data": [
    {"experiment": "HepG2 liver cancer cell viability effects, profiling panel, resazurin fluorescence, 24 h, PK04 Diversity Set (AID 1172); note: test concentration not given here", "details": "higher = more signal", "values": [
      {"smiles": "O=C1C[C@@](C(=O)NCC(F)(F)F)(c2ccc([N+](=O)[O-])cc2)[C@@H](c2ccc(CO)cc2)N1C1CCCCC1", "z-score": -0.289},
      {"smiles": "COC(=O)[C@@]1(Cc2ccc(OC)cc2)[C@H]2c3cc(C(=O)N(C)C)n(CCc4c[nH]c5ccc(O)cc45)c3C[C@H]2CN1C(=O)c1ccccc1", "z-score": -0.855},
      {"smiles": "CC(C)c1ccc(NN2C(C(O)c3ccco3)C=CC3C(=O)N(c4ccccc4)C(=O)C32)cc1", "note": "(stereo not given)", "z-score": -0.517},
      {"smiles": "COC(=O)[C@@]1(Cc2ccc(OC)cc2)[C@H]2c3cc(C(=O)N(C)C)n(Cc4nc5ccccc5[nH]4)c3C[C@H]2CN1C(=O)c1ccccc1", "z-score": 0.014},
      {"smiles": "CN1C(=O)[C@@]2(CCS(=O)(=O)c3ccccc3)N=C(c3ccc(OCCCO)cc3)O[C@H]2c2ccccc21", "z-score": 0.316},
      {"smiles": "O=C1O[C@@H](c2ccccc2)[C@@H](c2ccccc2)N2[C@@H](c3ccc(O)cc3)[C@]3(C(=O)Nc4ccccc43)[C@@H](C(=O)Nc3nc4ccccc4s3)[C@H]12", "z-score": -1.66},
      {"smiles": "CC(C)NC(=O)[C@@]1(C)c2ccccc2C(=O)N(C(C)C)[C@H]1c1ccc(CO)cc1", "z-score": -1.1},
      {"smiles": "COC(=O)[C@@]1(Cc2ccccc2)[C@H]2c3cc(C(=O)N4CCCC4)[nH]c3C[C@H]2CN1C(=O)c1ccccc1", "z-score": -0.6}
    ]},
    {"experiment": "basal S. cerevisiae growth modulation, no modifier, primary screen, OD600, strain BY4716, 24 h, basal condition (AID 1173)", "details": "OD600, 24 h, higher = more signal, called active from +8 up or from −8 down", "values": [
      {"smiles": "O=C1O[C@@H](c2ccccc2)[C@@H](c2ccccc2)N2[C@@H](c3ccc(O)cc3)[C@]3(C(=O)Nc4ccc(C#CCCO)cc43)[C@@H](C(=O)Nc3nc4ccccc4s3)[C@H]12", "z-score": "0.442 (inactive)"},
      {"smiles": "C=CCOC(=O)[C@@H]1[C@H]2C(=O)O[C@H](c3ccccc3)[C@H](c3ccccc3)N2[C@H](c2ccc(OCCOC(=O)[C@H]3C[C@H]4C(=O)N[C@@H](CCCCN(C)C)C(=O)N4[C@H]3c3cccc(OCCO)c3)cc2)[C@@]12C(=O)Nc1ccc(I)cc12", "z-score": "2.24 (inactive)"},
      {"smiles": "Cc1c(NC(=O)/C(C#N)=C/C=C/c2ccc(N(C)C)cc2)c(=O)n(-c2ccccc2)n1C", "z-score": "-0.312 (inactive)"},
      {"smiles": "O=C1C2C=CC(C(O)c3cc(C(F)(F)F)cc(C(F)(F)F)c3)N(Nc3ccc([N+](=O)[O-])cc3)C2C(=O)N1c1ccccc1", "note": "(stereo not given)", "z-score": "0.55 (inactive)"},
      {"smiles": "O=C1NC(=O)C2C1C=CC(C(O)c1cc(C(F)(F)F)cc(C(F)(F)F)c1)N2Nc1ccc(Cl)cc1Cl", "note": "(stereo not given)", "z-score": "-4.29 (inactive)"},
      {"smiles": "CO[C@H]1O[C@H](CO)[C@@H](OC(=O)Nc2ccccc2-c2ccccc2)[C@H](OC(=O)Nc2ccc3c(c2)OCO3)[C@@H]1OC(=O)Nc1ccc2c(c1)OCO2", "z-score": "1.03 (inactive)"},
      {"smiles": "Cc1ccc(F)cc1S(=O)(=O)N[C@@H]1CCN(Cc2ccc(Oc3ccccc3)cc2)C1", "z-score": "-17.3 (active)"},
      {"smiles": "CCOC(=O)C1=CC[C@@H](c2ccccc2)N(S(=O)(=O)c2ccc(C)cc2)C1", "z-score": "1.39 (inactive)"},
      {"smiles": "Cc1ccc(S[C@]2(C(=O)NCC(F)(F)F)CC(=O)N(Cc3ccccc3)[C@@H]2c2ccc(CO)cc2)cc1", "z-score": "-0.185 (inactive)"},
      {"smiles": "CC(C)CNC(=O)[C@@H]1c2ccccc2C(=O)N(Cc2cc(F)cc(C(F)(F)F)c2)[C@H]1c1ccc(CO)cc1", "z-score": "-0.874 (inactive)"},
      {"smiles": "CCN(CC)c1ccc(N2CC=CC34O[C@@H]5/C=C\\CCC(C)OC(=O)C5[C@H]3C(=O)N(CCO)[C@@H]4C2=O)cc1", "note": "(stereo not given in full)", "z-score": "-0.958 (inactive)"},
      {"smiles": "COc1ccccc1CN1C(=O)c2ccccc2[C@@H](C(=O)NC(C)C)[C@@H]1c1ccc(CO)cc1", "z-score": "-0.186 (inactive)"},
      {"smiles": "[N-]=[N+]=NCc1ccccc1[C@H]1OC(c2ccc(OCCCO)cc2)=N[C@@]1(CCS(=O)(=O)c1ccccc1)C(N)=O", "z-score": "-0.258 (inactive)"},
      {"smiles": "C=CCOC(=O)[C@@H]1[C@H]2C(=O)O[C@H](c3ccccc3)[C@H](c3ccccc3)N2[C@H](c2ccc(OCCOC(=O)[C@H]3C[C@H]4C(=O)N[C@@H](CCCC[N+](C)(C)C)C(=O)N4[C@H]3c3ccc(O)cc3)cc2)[C@@]12C(=O)Nc1ccc(I)cc12", "z-score": "1.47 (inactive)"},
      {"smiles": "C=C(CCCC)/C(=C/C[C@@H](OC(C)=O)c1ccc(CO)o1)c1cc(C(=O)OC)ccc1OC", "z-score": "-1.63 (inactive)"},
      {"smiles": "CC(C)C(O)C1C=CC2C(=O)N(C)C(=O)C2N1N(c1ccccc1)c1ccccc1", "note": "(stereo not given)", "z-score": "0.72 (inactive)"},
      {"smiles": "C=CCNC(=O)[C@@H]1[C@H]2C(=O)O[C@H](c3ccccc3)[C@H](c3ccccc3)N2[C@H](c2ccc(OCCO)cc2)[C@@]12C(=O)N(C(=O)OCCOC)c1ccc(C#CC3=CCCCC3)cc12", "z-score": "1.83 (inactive)"}
    ]}
  ]
}
